Source: PubChem
ATXN2 expr inh = ATXN2 expression inhibition; HEK-293 ATXN2-luciferase reporter, luminescence, 24 h; Potency, µM (titrated, usually from 57 µM), for inactives: at the highest dose activity change, negative = inhibition, usual class: inhibitors; 360,000 tested, 0.72% active; AID 1745845; further: potency means the concentration at half of the fitted maximal effect; on the % scale 0 is the no-effect control and ±100 the full control effect; nearly all actives have a fitted effect of over 55% in size
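ATXN2-luciferase reporter cells (luciferase flanked by upstream and downstream ATXN2 gene portions) were treated 24 h at 37 °C with compounds at up to 57 uM. SteadyGlo luminescence gave expression; GF-AFC fluorescence gave viability.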
Integrin act MD = integrin-mediated muscular dystrophy alleviation activation | alpha7betagal myoblasts, beta-gal FDG fluorescence, 48 h | Potency, µM (series often up to 38.3 µM), inactives show at the highest dose activation, usual class: activators | 350,000 tested, 0.064% active;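 further: potency means the concentration at half of the fitted maximal effect; 100% = response of the positive control SU9516; nearly all actives have a fitted effect of over 60% in size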
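alpha7betagal+/- myoblasts (passage 13, 250/well) treated 48 h at 37C with compounds at 1:260 dilution of DMSO stock. Lysed, then beta-galactosidase activity read as FDG fluorescence (ex 480/em 540) after 30 min, with pre-read for autofluorescence.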
S2 tox = cell viability loss in ATXN counter-screen. 400,000 tested, 0.49% active. Potency, µM (highest dose often 56.7 µM), usual class: cytotoxic. S2 cells (HEK-293 line with an ATXN2-luciferase reporter) viability, CellTiter-Fluor protease fluorescence, 24 h; further: potency means the concentration at half of the fitted maximal effect; nearly all actives have a fitted effect of over 40% in size
D3 antag = antagonists of human D3 dopamine receptor | P35462 | AID 652054 | D3R cells, DiscoveRx beta-arrestin luminescence, antagonist mode; hits give low values | max response, negative = inhibition, % | 360,000 tested, 2.5% active; in the data active means max response below about -50%; inconclusive means no clear call, values can overlap the other calls; further: on the % scale 0 is the no-effect control and ±100 the full control effect
Target sequence (P35462 whole entry, looked up): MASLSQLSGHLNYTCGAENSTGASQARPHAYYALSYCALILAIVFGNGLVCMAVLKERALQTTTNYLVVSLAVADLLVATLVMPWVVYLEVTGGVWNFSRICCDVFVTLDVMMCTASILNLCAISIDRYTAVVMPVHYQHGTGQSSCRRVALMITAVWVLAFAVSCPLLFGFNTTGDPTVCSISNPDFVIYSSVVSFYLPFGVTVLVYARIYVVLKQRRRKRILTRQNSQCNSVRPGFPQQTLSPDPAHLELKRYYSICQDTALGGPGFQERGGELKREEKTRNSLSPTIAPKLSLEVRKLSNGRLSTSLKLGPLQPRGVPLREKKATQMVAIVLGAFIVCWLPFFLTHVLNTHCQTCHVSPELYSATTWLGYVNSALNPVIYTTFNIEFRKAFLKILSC
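Cells plated overnight at 1500 cells/well, then exposed to library compounds with dopamine controls for 90 minutes at 37 degrees C. DiscoveRx reagent added for 30–60 minutes at room temperature; luminescence read, quantitative HTS format.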
IL1B secr inh = blocks inflammasome-driven IL-1 beta release; THP-1 LPS/ATP IL-1B secretion, AlphaLISA, 16 h; hits give low values; activity change, % at 57.5 µM; 360,000 tested, 4.7% active; in the data active means activity change below about -50%; inconclusive means mostly about -30% to -49%; further: on the % scale 0 is the no-effect control and ±100 the full control effect
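Secreted IL-1B measured by AlphaLISA bead assay after 16 h compound exposure of THP-1 cells; compounds (final up to 57.5 uM) added 1 h before LPS (250 ng/mL) and ATP (1.25 mM) stimulation; lower signal means less secretion.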
D3 ag = D3 dopamine receptor (human) agonism. P35462. max activation, %. 410,000 tested, 0.58% active. AID 652048. D3R DiscoveRx beta-arrestin cells, luminescence, 90 min; in the data active means max activation above about 30%; further: 0% is about no effect
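Agonist-mode cell screen: cells plated at 1500/well and incubated overnight at 37 °C, then exposed to library compounds for 90 min at 37 °C. Detection reagent was added for 30–60 min at room temperature, and luminescence was read.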
* hit, by the source's call; i = inactive; ? = inconclusive; / = not tested or not shown; [ ] = dose if it differs, or a comment. The list is not random: actives were taken first. Their share in the collection is about 7%. Unless noted, the call rests on the fitted dose curve; in most records, active means well fitted curve in the direction sought with a large enough effect; inconclusive means small, poorly fitted or top-dose-only effect, or another doubt; inactive means no such curve, though single readings can be large; an effect the other way counts as inactive or inconclusive.

SMILES	ATXN2 expr inh	Integrin act MD	S2 tox	D3 antag	IL1B secr inh	D3 ag
COc1ccc(C(=O)Nc2ccc3nc(C)sc3c2)cc1OC	22.2%	?	i	-17.8	-58.1*	-15.0
COc1cc(C(=O)NC2CCN(Cc3ccccc3)CC2)cc(Cl)c1OC	/	-23.3%	i	-99.0*	-13.6	-19.1
CCCn1c(SCC(=O)Nc2ccccc2-c2ccccc2)nnc1-c1ccoc1C	1.9%	-30.1%	i	5.9	-27.5	-0.7
COc1ccc(C(CNC(=O)c2ccc(C)o2)N2CCOCC2)cc1 (stereo not given)	-8.0%	11.1%	i	0.1	9.9	-6.5
O[C@@H](COc1cccc2ncccc12)CN1CCN(C2c3ccccc3[C@@H]3[C@H](c4ccccc42)C3(F)F)CC1 (stereo not given in full)	?	/	25.1µM*	/	/	/
COc1ccc(OC(=O)c2cccc([N+](=O)[O-])c2)c(C(=O)/C=C/c2cccs2)c1	-9.9%	19.3%	i	-17.0	-53.2*	-14.7
COc1ccc(-c2csc3ncnc(N4CCN(c5ccccc5[N+](=O)[O-])CC4)c23)cc1	-38.3%	10µM*	i	17.6	-6.1	-3.2
COC(=O)c1cc(-c2cc(OC)ccc2OC)nc2c1c(=O)n(C)c(=O)n2Cc1ccccc1	-12.2%	-0.9%	/	-78.9*	12.8	-28.7
COCCCNC(=O)c1ccc2c3c(onc13)-c1ccccc1C2=O	?	-66.0%	/	?	-98.0*	-29.5
CCN1/C(=C/c2ccc3cc(C)cc(C)c3[n+]2CC)Sc2cc(C)ccc21	?	-46.3%	?	-22.0	-97.4*	-12.1
NCC12CC3CC(C1)CC(c1ccc(Br)cc1)(C3)C2	/	-59.1%	/	14.8	-77.3*	1.8
O=C(O)c1cccc(S(=O)(=O)Nc2ccc3oc(=O)sc3c2)c1	-11.5%	2.5%	i	-87.5*	64.4	-1.6
CCc1ccc(N2CC(C(=O)Nc3ccc(C)c(S(=O)(=O)N4CCOCC4)c3)CC2=O)cc1 (stereo not given)	-12.8%	-20.8%	i	8.4	-5.0	2.8
O=C(Nc1ccc2c(c1)OCO2)Nc1ccc2c(c1)OCO2	11.7%	-6.1%	i	-21.7	-29.0	-17.2
CCOc1ccc(NS(=O)(=O)c2ccc(C(=O)N(C)CC(=O)Nc3ccccc3Br)cc2)cc1	10.1%	-13.7%	i	15.0	0.0	-16.9
Cc1cc(OCC(=O)N2CCC(C(N)=O)CC2)c2c(C)c(C)c(=O)oc2c1	-10.7%	32.6%	i	-21.4	15.7	10.7
C=C1SC(Nc2c(C)cccc2C)=NC12CCCCC2	-32.8%	-43.8%	i	-16.6	/	-5.8
O=C(Nc1ccc(OC(F)F)c(Cl)c1)c1cccc(OC(F)F)c1	3.7%	1.0%[7.66 µM]	i	10.6	-54.5*	3.0
CC(=O)Nc1ccc(NC(=O)c2ccc(Cl)nc2)cc1	/	3.5%	i	-5.7	-16.7	0.6
Cc1ccc(/C=N\NC(=O)CNC(=O)C23CC4CC(CC(C4)C2)C3)o1	6.2%	-2.3%	i	?	-16.9	-7.1
COc1ccccc1N1CCN(C(c2ccccn2)c2nnnn2C2CCCCC2)CC1 (stereo not given)	0.3%	23.1%	i	-66.0*	-13.9	1.4
CCOC(=O)c1c(C)n(C)c2ccc(OCC(O)CNCCc3ccccc3)cc12 (stereo not given)	/	-74.7%	?	-19.7	-60.0*	-12.1
CN1CCN(c2nc(-c3ccc(Br)cc3)nnc2-c2ccccc2)CC1	4.6%	-22.9%	i	-14.1	-57.9*	-14.8
CC(C)c1ccc(NC(=O)CCNC(=O)Cn2ccc3ccccc3c2=O)cc1	-10.7%	7.8%	i	-25.9	18.2	-5.1
COc1ccccc1Nc1c2c(nc3ccc(NC(=O)c4ccc(OC)c(OC)c4)cc13)CCCC2	?	/	25.1µM*	/	/	-21.2
SMILES	ATXN2 expr inh	Integrin act MD	S2 tox	D3 antag	IL1B secr inh	D3 ag
CC(C)CC(=O)Nc1ncnc2c1C(=O)CC(C)(C)C2	16.2%	-13.0%	i	1.2	-11.6	-5.8
N#Cc1nc(-c2cccc(Cl)c2)oc1NCc1cccnc1	0.0%	-0.6%[7.66 µM]	i	-15.2	-10.9	0.4
CCCC(C(=O)NC1CCCC1)N(Cc1ccc2c(c1)OCO2)C(=O)c1snc(C(N)=O)c1N (stereo not given)	-6.4%	-5.2%	i	12.5	-52.9*	2.4
COc1ccc(C2(CNC(C)=O)CCCC2)cc1OC	11.9%	26.9%	i	-23.4	35.8	-3.0
O=S(=O)(c1ccc(NC(=S)N/N=C/c2ccc(N3CCOCC3)cc2)cc1)N1CCOCC1	-20.2%	15.2%	i	2.1	12.6	7.3
Cc1c(CC(=O)N2CCC(C(N)=O)CC2)c(=O)oc2cc3c(cc12)CCC1(CCCCC1)O3	-23.8%	13.9%	?	73.7	-4.6	45.0*
O=C(CCC(=O)c1ccc(F)cc1)NN1C(=O)NC2(CCCCC2)C1=O	-1.1%	-14.1%	i	5.4	12.4	7.2
CNC(=O)NC(=O)COc1c(F)c(F)cc(F)c1F	-1.7%	-3.9%	i	-1.5	-3.2	0.1
O=C(Cn1c(SCc2ccc(F)cc2)nc2cccnc21)Nc1ccccc1F	/	/	/	/	/	16.6
CN(CC(=O)Nc1ccc(Cl)c(Cl)c1)CC(=O)Nc1ccc2c(c1)OCO2	-14.4%	-23.3%	i	29.4	-56.8*	3.2
COc1ccc(CCNC(=O)Nc2nc(C(N)CCc3ccccc3)cs2)cc1OC (stereo not given)	0.0%	/	?	-6.4	?	1.6
Cc1ccc2nc(-c3ccc(NC(=O)CN4CCN(C(=O)c5ccco5)CC4)cc3)sc2c1	11.0%	9.3%	?	0.8	-5.1	35.7*
CC(C)CC1NC(=O)N(CC(=O)N2c3ccccc3NC(=O)C2(C)C)C1=O (stereo not given)	-5.9%[11.3 µM]	5.62µM*	i	-8.9	-15.6	-0.1
CCOC(=O)c1ccc(N2C(=O)CC(SCC(N)C(=O)OCC)C2=O)cc1 (stereo not given)	-9.3%	-23.0%	i	?	22.6	-2.6
Cc1cc(C(=O)N2CCC(C(N)=O)CC2)c(C)o1	11.1%	?	i	-8.3	-8.7	2.3
O=c1c2[nH]c3ccccc3c2ncn1CCC1=CCCCC1	-21.4%	2.9%	i	-5.0	49.0	-2.1
COc1ccc(C(=O)NC2CCN(C(=S)Nc3cccc(C)c3)CC2)cc1	-7.6%	-4.3%	?	16.0	-1.9	11.6
CCc1ccc(S(=O)(=O)Nc2ccc(O)c3ccccc23)cc1	/	-23.1%	i	-12.8	-15.6	-0.5
COc1ccc(C(CNC(=O)c2c(C)nn(Cc3ccc(C)cc3)c2Cl)N2CCOCC2)cc1 (stereo not given)	-5.1%	0.0%	i	-4.0	-81.5*	-21.0
CN(C)c1ccc(NC2=C(Cl)C(=O)c3ccccc3C2=O)cc1	?	-26.8%	/	-93.2*	-99.6*	-21.3
Oc1cccc(/C=N/N2CCN(c3ccccn3)CC2)c1	20.9%	-14.5%	i	-12.6	-8.8	8.0
